# Experimental data reported in the supplement of paper PMC10981050.
# Several values for one entry are separate records, joined by “and”; a condition that tells them apart may be missing. Equal entries are not always repeated. Structures can show the parent of a compound that is named as a salt.
# Columns and labels:
# Test in all cases: cell viability relative to vehicle control; higher = less cytotoxic
# Conditions in all cases: 10 µM
# [1] = test system: K562
# In short: (§1)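 Each screen used CRISPR-edited mutant and wild-type clones from four leukaemia lines. Compounds were acoustically dispensed at a single 10 µM dose, and CellTiter-Glo luminescence was read after 48 h with the supernatant first removed. Viability was analysed in Genedata Screener and given as percent of the on-plate vehicle control.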
# [2] = test system: MARIMO
# In short: as §1
# [3] = test system: MOLM14
# In short: as §1
# [4] = test system: OCI-AML2
# In short: as §1
structure (smiles),measurement,setting,value
Cc1cc(SCc2sc(-c3ccc(C(F)(F)F)c(F)c3)nc2C)ccc1OCC(=O)O,cell viability,[1]; SRSF2 genotype: SRSF2 P95H/wt,100% and 101%
same,cell viability,[1]; SRSF2 genotype: SRSF2 wt/wt,105%
same,cell viability,[2]; SRSF2 genotype: SRSF2 P95H/wt,106%
same,cell viability,[2]; SRSF2 genotype: SRSF2 wt/wt,112%
same,cell viability,[3]; SRSF2 genotype: SRSF2 P95H/wt,99.7%
same,cell viability,[3]; SRSF2 genotype: SRSF2 wt/wt,103%
same,cell viability,[4]; SRSF2 genotype: P95H/wt,95.9%
same,cell viability,[4]; SRSF2 genotype: wt/wt,101%
C=C[C@H]1CN2CC[C@@]3(C(=O)Nc4ccccc43)[C@@H]2C[C@@H]1/C(=C\OC)C(=O)OC [Isocorynoxeine],cell viability,[1]; SRSF2 genotype: SRSF2 P95H/wt,81.8% and 92.6%
same,cell viability,[1]; SRSF2 genotype: SRSF2 wt/wt,82.3%
same,cell viability,[2]; SRSF2 genotype: SRSF2 P95H/wt,77.4%
same,cell viability,[2]; SRSF2 genotype: SRSF2 wt/wt,72.7%
same,cell viability,[3]; SRSF2 genotype: SRSF2 P95H/wt,84.4%
same,cell viability,[3]; SRSF2 genotype: SRSF2 wt/wt,79.5%
same,cell viability,[4]; SRSF2 genotype: P95H/wt,88.2%
same,cell viability,[4]; SRSF2 genotype: wt/wt,83.3%
CC(C)NCC(O)c1ccccc1Cl (stereo not drawn) [Clorprenaline HCL],cell viability,[1]; SRSF2 genotype: SRSF2 P95H/wt,98.2% and 96.8%
same,cell viability,[1]; SRSF2 genotype: SRSF2 wt/wt,104%
same,cell viability,[2]; SRSF2 genotype: SRSF2 P95H/wt,98.2%
same,cell viability,[2]; SRSF2 genotype: SRSF2 wt/wt,107%
same,cell viability,[3]; SRSF2 genotype: SRSF2 P95H/wt,95.2%
same,cell viability,[3]; SRSF2 genotype: SRSF2 wt/wt,101%
same,cell viability,[4]; SRSF2 genotype: P95H/wt,108%
same,cell viability,[4]; SRSF2 genotype: wt/wt,99.1%
CN(C)CCc1ccc(O)cc1 [Hordenine],cell viability,[1]; SRSF2 genotype: SRSF2 P95H/wt,104% and 106%
same,cell viability,[1]; SRSF2 genotype: SRSF2 wt/wt,103%
same,cell viability,[2]; SRSF2 genotype: SRSF2 P95H/wt,108%
same,cell viability,[2]; SRSF2 genotype: SRSF2 wt/wt,106%
same,cell viability,[3]; SRSF2 genotype: SRSF2 P95H/wt,101%
same,cell viability,[3]; SRSF2 genotype: SRSF2 wt/wt,109%
same,cell viability,[4]; SRSF2 genotype: P95H/wt,107%
same,cell viability,[4]; SRSF2 genotype: wt/wt,94.8%
CN1C(=O)CCS(=O)(=O)C1c1ccc(Cl)cc1 (stereo not drawn) [Chlormezanone (Trancopal)],cell viability,[1]; SRSF2 genotype: SRSF2 P95H/wt,102% and 101%
same,cell viability,[1]; SRSF2 genotype: SRSF2 wt/wt,93.5%
same,cell viability,[2]; SRSF2 genotype: SRSF2 P95H/wt,97%
same,cell viability,[2]; SRSF2 genotype: SRSF2 wt/wt,96.7%
same,cell viability,[3]; SRSF2 genotype: SRSF2 P95H/wt,93.1%
same,cell viability,[3]; SRSF2 genotype: SRSF2 wt/wt,97.2%
same,cell viability,[4]; SRSF2 genotype: P95H/wt,94.1%
same,cell viability,[4]; SRSF2 genotype: wt/wt,95.6%
C=CC[C@]1(O)CC[C@H]2[C@@H]3CCC4=CC(=O)CCC4=C3C=C[C@@]21C [Altrenogest],cell viability,[1]; SRSF2 genotype: SRSF2 P95H/wt,92.6% and 98.1%
same,cell viability,[1]; SRSF2 genotype: SRSF2 wt/wt,97.5%
same,cell viability,[2]; SRSF2 genotype: SRSF2 P95H/wt,99.9%
same,cell viability,[2]; SRSF2 genotype: SRSF2 wt/wt,102%
same,cell viability,[3]; SRSF2 genotype: SRSF2 P95H/wt,99.8%
same,cell viability,[3]; SRSF2 genotype: SRSF2 wt/wt,107%
same,cell viability,[4]; SRSF2 genotype: P95H/wt,109%
same,cell viability,[4]; SRSF2 genotype: wt/wt,96.9%
